# In the library only some 15% were active in any assay of this set; here they are far more common.
# ELG1 repair inh: inhibitors of ELG1-dependent DNA repair in HEK293T cells. Potency, µM (top dose mostly 46.1 µM), for inactives: top-dose activity change, negative = inhibition, most hits filed as inhibitors. actives 2.3% (n = 330,000). HEK293T ELG1-luciferase reporter, luminescence, 16 h; DNA damage induced by 5-fluorouridine; note: nearly all actives have a fitted effect of over 55% in size
#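 Overnight (16 hr) co-exposure of 2,000 cells/well to 5-fluorouridine and compound at 37 °C preceded detection. Luciferase was quantified via ONE-Glo luminescence; loss of signal denotes inhibition.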
# RORg inh: inhibitors of mouse ROR gamma transcriptional activity; Drosophila S2 Gal4-RORgamma UAS-luciferase reporter, 20 h; Potency, µM (titrated, usually from 53.6 µM), without a hit: top-dose activity change, negative = inhibition, hits mostly inhibitors; actives 5.4% (n = 310,000); AID 2551; note: nearly all actives have a fitted effect of over 60% in size
# Target sequence (P51450 whole entry, looked up, the tested form may be a part): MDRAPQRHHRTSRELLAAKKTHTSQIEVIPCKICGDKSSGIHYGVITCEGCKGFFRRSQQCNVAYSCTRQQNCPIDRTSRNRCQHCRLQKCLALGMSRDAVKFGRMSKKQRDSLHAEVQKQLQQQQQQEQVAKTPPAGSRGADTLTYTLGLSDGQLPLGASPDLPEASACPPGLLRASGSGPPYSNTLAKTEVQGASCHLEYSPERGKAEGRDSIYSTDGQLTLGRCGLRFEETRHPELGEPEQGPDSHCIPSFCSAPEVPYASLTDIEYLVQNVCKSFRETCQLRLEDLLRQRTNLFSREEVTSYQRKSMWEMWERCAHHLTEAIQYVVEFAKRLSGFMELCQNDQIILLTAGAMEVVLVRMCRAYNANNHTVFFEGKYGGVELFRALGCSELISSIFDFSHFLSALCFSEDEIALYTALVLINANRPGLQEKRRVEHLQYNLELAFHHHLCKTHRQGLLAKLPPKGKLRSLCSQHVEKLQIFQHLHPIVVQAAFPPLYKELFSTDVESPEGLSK
#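 Drosophila Schneider cells stably carrying a metallothionein-driven Gal4 DBD–ROR gamma fusion and a UAS-Photinus luciferase reporter were exposed to compound for 1 hr, then induced with copper sulfate (700 uM final) for 20 hr at ambient temperature before luminescence reading.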
# ALOX12 inh: blocks human arachidonate 12S-lipoxygenase; purified 12hLO, xylenol orange hydroperoxide absorbance; Potency, µM (highest dose often 108 µM), without a hit: top-dose activity change, negative = inhibition, most hits filed as inhibitors; actives 1.1% (n = 580,000); AID 1671190
#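 Purified human 12hLO at 150 nM in 25 mM Hepes, 0.01% Triton X-100, pH 7.0, preincubated 15 min at room temperature with compound. Reaction started with 40 uM arachidonic acid, 30 min at room temperature. Hydroperoxide measured by Fe-xylenol orange, 573/405 nm absorbance ratio.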
# VP16 counter: Gal4-VP16 reporter inhibition counter-screen; Drosophila S2 Gal4-VP16 UAS-luciferase, luminescence, 20 h; Potency, µM (top dose mostly 53.6 µM), inactives show at the top dose activity, negative = inhibition, actives largely listed as inhibitors; actives 3.5% (n = 310,000);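 note: Gal4-VP16 expression switched on by copper sulfate through the metallothionein promoter; nearly all actives have a fitted effect of over 50% in size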
# TDP1 cell CPT: DT40-hTDP1 cell growth loss with CPT; chicken DT40 Tdp1-/-;hTDP1 cells + 20 nM CPT, ATP luminescence, 48 h; Potency, µM (top dose mostly 46.2 µM), without a hit: at the highest dose activity change, negative = growth inhibition, most hits filed as inhibitors; actives 12% (n = 420,000); AID 686979; note: nearly all actives have a fitted effect of over 55% in size
#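 Chicken DT40 Tdp1-/- cells complemented with human TDP1, 400 cells/well, exposed to compounds plus 20 nM camptothecin for at least 48 h at 37 C; viability read as ATP content by CellTiter-Glo luminescence.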
# TDP1 cell noCPT: qHTS for Inhibitors of human tyrosyl-DNA phosphodiesterase 1 (TDP1): qHTS in cells in absence of CPT. DT40 Tdp1-/- hTDP1 cells, no CPT, ATP luminescence, 48 h. Potency, µM (series often up to 46.2 µM), for inactives: at the top dose activity change, negative = growth inhibition, actives largely listed as inhibitors. actives 15% (n = 420,000). AID 686978, 2013; note: nearly all actives have a fitted effect of over 55% in size
#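 Growth of hTDP1-complemented DT40 Tdp1-knockout cells is measured by ATP luminescence after at least 48 hr compound exposure at 37 °C, with DMSO substituting for the 20 nM CPT used in the parallel screen.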
# An asterisk follows results filed as active; ? = inconclusive; . = not tested or not shown; [ ] = another dose, or the depositor's remark. Calls come from the whole dose curve; as a rule, active = well fitted curve in the direction sought with a large enough effect; inconclusive = small, poorly fitted or top-dose-only effect, or another doubt; inactive = no such curve, though single readings can be large; an effect the other way counts as inactive or inconclusive. % is set by controls: 0 for no effect and ±100 for the full control effect; potency is the fitted concentration of half-maximal effect.
SMILES,ELG1 repair inh,RORg inh,ALOX12 inh,VP16 counter,TDP1 cell CPT,TDP1 cell noCPT
CCOc1cc(NS(=O)(=O)CC)c(OCC)cc1NC(=O)c1ccco1,16µM*,?,-5%,17%,?,?
CNS(=O)(=O)CCNc1nc(-c2ccccn2)nc2c1c(C)nn2C,.,.,35%,.,.,.
CNc1nc(-c2ccc([N+](=O)[O-])cc2)cs1,?,23%,27%,17%,2%,-15%
COc1ccc(-c2ccc3c(c2)C(=O)N2CCN(C(=O)c4cccnc4)C[C@@H]2C(=O)N3)cc1,.,.,49%,.,.,.
CCc1cc(N(C)Cc2noc(C3CC3)n2)n2nc(C)c(C)c2n1,.,.,59%,.,.,.
CCCOc1cccc(C(=O)NC(=S)Nc2cccc(NC(=O)c3ccccc3Cl)c2)c1,?,?,13µM*,?,?,?
CCC(CC)C(O)(C#Cc1ccccc1)c1ccccc1 (stereo not given),.,.,-19%,.,.,.
O=[N+]([O-])c1ccc(NC(=S)NCCc2ccc(F)cc2)cc1,?,?,?,?,16µM*,16µM*
Cc1ccsc1CNC(=O)C1(C)CCCN1CC(C)C (stereo not given),.,.,5%,.,15µM*,?
Cc1ccc(NC(=O)c2cnn(-c3ccccc3)c2NC(=O)c2ccco2)cc1,-17%,14%,1%,4%,13µM*,?
O=C(NCc1ccc2c(c1)OCO2)c1ccc(NC(=O)c2nsc3ccccc23)cc1,.,.,-7%,.,.,.
Cc1noc(-c2ccc(OC3CN(S(=O)(=O)c4c(C)nn(C)c4C)C3)cc2)n1,.,.,14%,.,.,.
CCOC(=O)c1sc2nc(C)nc(SCC(=O)N(C)C3CCS(=O)(=O)C3)c2c1C (stereo not given),-15%,13µM*,-3%,-4%,?,2%
CN1CC2(CCN(Cc3cn[nH]c3-c3cccs3)CC2)CC1C(=O)N1CCOCC1 (stereo not given),.,.,29%,.,.,.
Cn1c(=O)[nH]c(=O)c2c1nc(Br)n2CCC(=O)c1ccccc1,-21%,1%,-9%,2%,?,16µM*
CCc1ccc(S(=O)(=O)c2cn(C)c3cc(F)c(F)cc3c2=O)cc1,.,.,3%,.,-23%,?
COc1ccc(-c2nc(CCNc3ncccc3C#N)co2)cc1,.,.,-5%,.,.,.
CNC(=S)N1N=C(c2ccc(C)cc2)CC1c1ccc(N(C)C)cc1 (stereo not given),?,-8%,7%,3%,-23%,?
CC(C)(C)c1cc(C[C@@H]2CC[C@H](O)[C@@H](CN(CC3CC3)CC3CC3)O2)no1,.,.,29%[176 µM],.,.,.
Cc1ccc(S(=O)(=O)N2C[C@H]3n4c(=O)ccc(=O)n4C[C@H](OC(=O)NCc4ccccc4F)[C@@]3(O)C2)cc1,.,.,-16%,.,?,21µM*
c1ccc2c(c1)CCN(Cc1ccc3c(c1)CNCCO3)C2,.,.,40%,.,.,.
CCOC(=O)c1c(-c2ccc(C)o2)csc1NC(=S)NC(=O)N(C)C,?,0.79µM*,?,2.2µM*,?,?
COc1ccc(Cn2c(=S)[nH]c3ccccc3c2=O)cc1,-4%,8.9µM*,0%,10µM*,9%,15%

# High-throughput results from PubChem.
